Compound activity deposited in PubChem by National Center for Advancing Translational Sciences (NCATS).
HT1080 IDH1KD tx = kills HT-1080 cells with IDH1 knockdown | 360,000 compounds, 2% hits | Potency, µM (top dose mostly 46.1 µM), for the others: at the highest dose activity, negative = toxicity, actives largely listed as cytotoxic | AID 686971 | HT-1080 IDH1 knockdown viability, ATP luminescence, 48 h;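 further: potency means the concentration at half of the fitted maximal effect; 0% = DMSO wells and -100% = cell-free medium wells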
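Knockdown cells (IDH1KD HT-1080) received compounds 2 h after plating at 750 cells/well and were kept 48 h at 37 °C in 5% FBS RPMI. A CellTiter-Glo luminescence read gave % activity for curve fitting.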
HT1080NT lethal = kills 2HG-producing HT-1080-NT fibrosarcoma cells | AID 686970 | Potency, µM (titrated, usually from 46.1 µM), for inactives: at the highest dose activity, negative = less viability, hits mostly cytotoxic | HT-1080-NT fibrosarcoma viability, CellTiter-Glo ATP luminescence, 48 h | 360,000 compounds, 1.6% hits;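 further: NT is the 2HG producing partner of a matched IDH1 knockdown line; potency means the concentration at half of the fitted maximal effect; 0% = DMSO-treated cells and -100% = media-only wells without cells; nearly all actives have a fitted effect of over 55% in size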
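A 48-hour cytotoxicity screen used HT-1080-NT cells plated 2 hours before compound delivery. ATP-based CellTiter-Glo luminescence measured viability, normalized to DMSO and no-cell controls.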
IL1B secr inh = blocks inflammasome-driven IL-1 beta release. THP-1 LPS/ATP IL-1B secretion, AlphaLISA, 16 h; stronger effect = lower value. activity change, % at 57.5 µM. 360,000 compounds, 4.7% hits; in the data active means activity change below about -50%; inconclusive means mostly about -30% to -49%
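THP-1 cells pretreated 1 hr with compounds (up to 57.5 uM final), then stimulated with LPS (250 ng/mL final) plus ATP (1.25 mM final); secreted IL-1B measured by AlphaLISA after 16 hr, decreased signal indicating inhibition.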
KB-3-1 tox = kills parental KB-3-1 adenocarcinoma cells; 400,000 compounds, 1.4% hits; AID 1347075; KB-3-1 viability, CellTiter-Glo ATP luminescence, 72 h; Potency, µM (doses to about 46.1 µM), most hits filed as cytotoxic; further: potency means the concentration at half of the fitted maximal effect; nearly all actives have a fitted effect of over 60% in size
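Screening of KB-3-1 cells (DMEM, 10% FBS, phenol-red free) ran from lowest to highest compound concentration; after 72 h at 37 °C viability was read luminescently and curves fitted.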
KB-V1 cytotox = KB-V1 MDR subline cytotoxicity | KB-V1 MDR cells viability, CellTiter-Glo, 72 h | Potency, µM (highest dose often 46.1 µM), most hits filed as cytotoxic | 400,000 compounds, 3.4% hits; further: potency means the concentration at half of the fitted maximal effect; nearly all actives have a fitted effect of over 60% in size
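Cytotoxicity via CellTiter-Glo luminescence after 72 h compound exposure at 37 degrees C. Cells: drug-selected KB-V1 line, DMEM phenol-red free plus 10% FBS. Compounds tested at multiple concentrations; normalized data fitted to concentration-effect curves.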
* marks the source's active call; other numbers are inactive results; [ ] = another dose, or the depositor's remark. This is a sample that favours compounds with a hit; in the whole collection about 8.8% have one here. Unless noted, the call rests on the fitted dose curve; in most records, active means well fitted curve in the direction sought with a large enough effect; inconclusive means small, poorly fitted or top-dose-only effect, or another doubt; inactive means no such curve, though single readings can be large; an effect the other way counts as inactive or inconclusive. Unless noted, on the % scale 0 is the no-effect control and ±100 the full control effect.

For O=C(c1sc2ccccc2c1Cl)N(Cc1ccccc1Cl)C1CCS(=O)(=O)C1 (configuration not stated) the results were HT1080 IDH1KD tx inconclusive, HT1080NT lethal -6%, IL1B secr inh -7, KB-3-1 tox inconclusive and KB-V1 cytotox 8.2µM*.
`CN(Cc1ncc[nH]1)Cc1cn(-c2ccccc2)nc1-c1ccc2c(c1)OCO2` gave HT1080 IDH1KD tx -17%, HT1080NT lethal -2%, IL1B secr inh inconclusive, KB-3-1 tox inactive and KB-V1 cytotox inactive.
`Cc1ccc([C@@]2(OC(=O)c3ccccc3)C(=O)N(C(=O)OC(C)(C)C)c3ccccc32)cc1` gave HT1080 IDH1KD tx 8%, HT1080NT lethal 21%, IL1B secr inh 61, KB-3-1 tox inactive and KB-V1 cytotox inactive.
`O=C(CCc1nc2ccccc2c(=O)[nH]1)NCc1cccc(Cl)c1` gave HT1080 IDH1KD tx inconclusive, HT1080NT lethal 21µM*, IL1B secr inh 44, KB-3-1 tox inconclusive and KB-V1 cytotox inactive.
`Cc1ccccc1CN(C)CCS(=O)(=O)c1cc(Cl)ccc1Cl` gave HT1080 IDH1KD tx 13µM*, HT1080NT lethal 16µM*, IL1B secr inh inconclusive, KB-3-1 tox inconclusive and KB-V1 cytotox inconclusive.
Screening COc1ccc(NS(=O)(=O)c2ccc3[nH]c4c(c3c2)CCCC4)c(OC)c1 returned KB-3-1 tox inactive and KB-V1 cytotox inactive.
`O=c1c2cc3c(cc2n(Cc2ccccc2)c(=O)n1Cc1nc(-c2ccccc2)no1)OCO3` gave KB-3-1 tox inactive and KB-V1 cytotox inactive.
For CC(=O)c1ccc(S(=O)(=O)NCC(=O)N2CCN(C/C=C/c3ccccc3)CC2)cc1 the results were HT1080 IDH1KD tx -29%, HT1080NT lethal -1%, IL1B secr inh 7, KB-3-1 tox inactive and KB-V1 cytotox 18µM*.
For CSc1nc(-c2ccc(C)cc2)[nH]c1S(=O)(=O)c1ccccc1 the results were HT1080 IDH1KD tx 23µM*, HT1080NT lethal -18%, IL1B secr inh -4, KB-3-1 tox inactive and KB-V1 cytotox inactive.
`O=C(OCCc1cc2ccccc2c(=O)o1)c1ccc(C(F)(F)F)cc1` gave HT1080 IDH1KD tx 13%, HT1080NT lethal 3%, IL1B secr inh 5, KB-3-1 tox inactive and KB-V1 cytotox inactive.
CNC(=S)N1CCN=C1Nc1nc(C)cc(C)n1 was read as HT1080 IDH1KD tx 27%, HT1080NT lethal 0%, IL1B secr inh -5, KB-3-1 tox inactive and KB-V1 cytotox inactive.
Screening Cc1ccc(NC(=O)c2cc(Cl)ccc2[N+](=O)[O-])cc1C returned HT1080 IDH1KD tx 2%, HT1080NT lethal 0%, IL1B secr inh -100*, KB-3-1 tox inactive and KB-V1 cytotox inactive.
`O=C(O)CC1(CC(=O)Nc2ccccc2Br)CCCC1` gave HT1080 IDH1KD tx 9%, HT1080NT lethal 9%, IL1B secr inh 15, KB-3-1 tox inactive and KB-V1 cytotox inactive.
`CC1CCC/C=C/C(=O)c2c(O)cc(O)cc2CC(=O)O1` (configuration not stated) gave HT1080 IDH1KD tx 21µM*, HT1080NT lethal 18µM*, IL1B secr inh -115*, KB-3-1 tox 10µM* and KB-V1 cytotox inconclusive.
Cc1noc(C)c1S(=O)(=O)N(CC(=O)NCc1ccccc1Cl)c1ccc(C(C)C)cc1 was read as KB-3-1 tox inactive and KB-V1 cytotox inactive.
CCCCN(CC)C(=O)C1CCCN(c2ncnc3c2nc2n3CCCCC2)C1 (configuration not stated) was read as KB-3-1 tox inactive and KB-V1 cytotox inactive.
Cc1cc2ncn(/N=C/c3ccc([N+](=O)[O-])o3)c2cc1C was read as HT1080 IDH1KD tx 7.9µM*, HT1080NT lethal -6%, IL1B secr inh inconclusive, KB-3-1 tox inactive and KB-V1 cytotox inconclusive.
Screening COc1ccc(C)cc1NS(=O)(=O)c1ccccc1 returned HT1080 IDH1KD tx 10%, HT1080NT lethal 2%, IL1B secr inh -16, KB-3-1 tox inactive and KB-V1 cytotox inactive.
COC(=O)c1scc(-c2ccc(C)cc2)c1S(=O)(=O)N1CCN(c2ccc(C(C)=O)cc2)CC1 was read as KB-3-1 tox inactive and KB-V1 cytotox inactive.
CN1CCN(/C=N/c2c(C#N)cnn2Cc2ccccc2)CC1 was read as HT1080 IDH1KD tx -4%, HT1080NT lethal -14%, IL1B secr inh 3, KB-3-1 tox inactive and KB-V1 cytotox 10µM*.
Screening O=C1CCCc2cc3c(cc21)CC1(C3)Cc2cc3c(cc2C1)C(=O)CCC3 returned HT1080 IDH1KD tx inconclusive, HT1080NT lethal inconclusive, IL1B secr inh 0, KB-3-1 tox 6.5µM* and KB-V1 cytotox inactive.
Screening Cc1ccc(S(=O)(=O)NC(=O)COc2ccccc2)cc1 returned HT1080 IDH1KD tx -1%, HT1080NT lethal -2%, IL1B secr inh 2, KB-3-1 tox inactive and KB-V1 cytotox inactive.
`CCc1nnc(NC(=O)CSc2nccn2-c2cc(C)cc(C)c2)s1` gave HT1080 IDH1KD tx -2%, HT1080NT lethal 14%, IL1B secr inh -11, KB-3-1 tox 18µM* and KB-V1 cytotox inactive.
For COc1ccccc1NC(=O)CSc1nc2n[nH]c(C)c2c(=N)n1-c1ccccc1Cl the results were HT1080 IDH1KD tx inconclusive, HT1080NT lethal -13%[9.24 µM], IL1B secr inh -8, KB-3-1 tox inconclusive and KB-V1 cytotox 16µM*.
CC1Cc2ccccc2N1C(=O)CN1CCC(n2nnc3cc(C(F)(F)F)ccc32)CC1 (configuration not stated) was read as HT1080 IDH1KD tx -30%, HT1080NT lethal -28%, IL1B secr inh -58*, KB-3-1 tox inconclusive and KB-V1 cytotox inactive.
CCCN(CCC)CCCNC(=O)Cn1cnc2onc(-c3ccc(F)cc3)c2c1=O was read as KB-3-1 tox inactive and KB-V1 cytotox inactive.
`O=C(c1ccc(Cl)cc1)N1CCN(c2ccnc3cc(Cl)ccc23)CC1` gave HT1080 IDH1KD tx -28%, HT1080NT lethal inconclusive, IL1B secr inh -92*, KB-3-1 tox inconclusive and KB-V1 cytotox inconclusive.
COc1cc(CNCCc2c[nH]c3ccccc23)ccc1OCc1ccc(F)cc1 was read as HT1080 IDH1KD tx inconclusive, HT1080NT lethal -23%, IL1B secr inh -103*, KB-3-1 tox inactive and KB-V1 cytotox 5.2µM*.
`Cc1ccccc1C(=O)N1CCC(C(=O)NN2C(=O)NC3(CCCCC3)C2=O)CC1` gave HT1080 IDH1KD tx -13%, HT1080NT lethal 2%, IL1B secr inh -14, KB-3-1 tox inactive and KB-V1 cytotox inconclusive.
CCOc1ccccc1CNn1cnnc1SCC(=O)NC(C)(C)C was read as HT1080 IDH1KD tx 4%, HT1080NT lethal 4%, IL1B secr inh -3, KB-3-1 tox inactive and KB-V1 cytotox inactive.
